# High-throughput results (PubChem BioAssay)
# NALP1 yeast inh: inhibitors of NALP1 inflammasome in yeast. S. cerevisiae NALP1/ASC/caspase-1 growth, X-gal OD620, 72 h. inhibition, % at 10 µM. hit rate 0.61% among 280,000. AID 2071; in the data active means inhibition mostly above about 24%, no sharp cut-off; inactive means mostly below about 32%
# Mot1-301 SUMO: blocks SUMOylation pathway, rescuing yeast Mot1-301 growth. S. cerevisiae Mot1-301 growth rescue, ATP luminescence, 38.5C; percent above DMSO median, 100 means doubled. growth rescue, % at 18.8 µM. hit rate 1% among 320,000;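 active means every valid replicate shows activation above 250% relative to neutral control wells; inactive means the rest, any valid replicate at or below 250%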;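 further: OY570 slx delta 5 strain wells were the positive control but not used for scaling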
# PolyA inh: yeast polyadenylation inhibition | S. cerevisiae SKY197-pL101 polyadenylation reporter, beta-gal luminescence; efflux-impaired pdr1/pdr3 knockout yeast; score 100 = 6 SD above DMSO | activity score, % at 12 µM | hit rate 0.02% among 300,000 | AID 1875;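 active means lowest replicate activity score at least 50, where 100 means six control SD above control mean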;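 further: yeast exposed to compound for 9 h at 30 °C; higher score means more reporter readthrough which indicates perturbed polyadenylation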
# NALP3 yeast inh: NALP3 inhibition in yeast; Yeast reconstituted NLRP3/ASC/caspase-1, beta-gal luminescence, 24 h; inhibition, % at 10 µM; hit rate 0.39% among 330,000; AID 2825;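 active means inhibition of 50% or more; inactive means inhibition below 50%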;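 further: plate controls were induced DMSO wells for no effect and uninduced yeast grown without galactose for full effect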
# The depositor's hits bear a star; . = no result shown; + = active, no number. Shown are actives, neighbours in structure and some others; about 1.8% of the full set was active somewhere.
SMILES,NALP1 yeast inh,Mot1-301 SUMO,PolyA inh,NALP3 yeast inh
Cc1ccc(S(=O)(=O)N/N=C/c2c[nH]c3ccccc23)cc1,26*,10,-9,5
CCC(=O)N1CCN(c2nc3ccc(Br)cc3s2)CC1,30*,-12,-4,-2
Cn1cnc([N+](=O)[O-])c1S(=O)(=O)c1ccc(Cl)cc1,80*,.,-28,.
COc1ccc(/C=C(\NC(=O)c2ccccc2)C(=O)NCc2cccnc2)cc1,9,270*,3,-5
Cc1c(C)c2c(OCC(=O)N3CCC(C(N)=O)CC3)cc3c(c2oc1=O)CCC(C)(C)O3,-2,610*,4,10
CCN(c1ccc(OC)cc1)S(=O)(=O)c1csc(C(N)=O)c1,18,275*,6,5
O=C(CSc1nnnn1Cc1ccccc1)Nc1ccc2c(c1)OCCO2,20,-3,-9,-1
CS(=O)(=O)c1nc(S(=O)(=O)c2ccc(Cl)cc2)c(NCCCn2ccnc2)s1,1,-1,-6,1
CN(C)/N=C/c1ccc(/C=N/NC(N)=S)o1,-19,422*,-16,16
COc1ccc(C(=O)N(Cc2sccc2C)C2CCS(=O)(=O)C2)cc1 (stereo unspecified),26*,1,-4,5
COc1ccc(N(CC(=O)NCc2ccco2)C(=O)CNS(=O)(=O)c2ccc(Cl)cc2)cc1,-2,11,1,12
COc1ccc(Cn2c(=O)[nH]c3cc(C(=O)N4CCN(Cc5ccccc5)CC4)ccc3c2=O)cc1,27*,-16,-10,-2
CC(=O)Nc1ccc(S(=O)(=O)N2CCN(Cc3cccs3)CC2)cc1,26*,0,2,0
CCN(Cc1ccccc1)S(=O)(=O)c1ccc(F)cc1,20,-8,0,25
CCN1CC(C)C(O)(c2ccccc2)CC1C (stereo unspecified),-14,13,3,-1
CC(=O)NCCn1c(SCC(=O)c2ccc(Cl)cc2)nc2ccccc2c1=O,-9,11,16,-8
CCCCCOc1ccc(OC(=O)c2ccncc2)cc1,6,154,3,14
O=C(CSc1n[nH]c(=O)[nH]c1=O)Nc1ccc(SC(F)F)cc1,.,-2,.,19
Nc1nc2nccc(-c3ccc(Cl)cc3)n2n1,36*,-3,.,34
CC(Cl)C(=O)NN=C(c1ccccc1)c1ccccc1 (stereo unspecified),24,468*,-4,12
Cc1ccc(/C=N/NC(=O)CNC(=O)c2cccs2)o1,-5,13,0,3
c1cncc(-c2ccc3ncnc(NCc4ccc5c(c4)OCO5)c3c2)c1,.,-24,.,18
Cc1cc(NC2CCCCC2)nc(NCc2ccccc2)n1,62*,-10,2,29
Cc1ccc2cc3cc(C(=O)NCCCN4CCc5ccccc5C4)oc3nc2c1,46*,-4,11,2
CN(C1=C(NC(=O)c2ccccc2)C(=O)c2ccccc2C1=O)C1CCS(=O)(=O)C1 (stereo unspecified),43*,-17,7,-13
SMILES,NALP1 yeast inh,Mot1-301 SUMO,PolyA inh,NALP3 yeast inh
N#C/C(=C\c1ccc(C(=O)O)cc1)c1ccccn1,-4,-15,2,-2
CCCCc1cc(=O)oc2c3c(cc(OCC(=O)N4CCC[C@H]4C(=O)O)c12)OC(C)(C)CC3,-8,721*,-13,-6
O=C(c1c[nH]c2ccccc12)C(Cl)c1ccccc1 (stereo unspecified),45*,-16,8,33
CC(C#Cc1c([C@@H](C)Oc2ccccc2)nnn1Cc1ccccc1)Oc1ccccc1 (stereo partly specified),.,-5,1,8
O=C(Nc1ccccc1Oc1ccccc1)c1ccc(Br)o1,34,.,2,-21
O=C(NC1=NCCS1)c1ccccc1Cl,-11,91,-9,20
Cc1nn(-c2ccccc2)c(N)c1C(O)(CC(=O)C(F)(F)F)C(F)(F)F (stereo unspecified),1,333*,3,7
CC(=O)N(C(C)=O)c1ncnc2c1c(-c1ccc(Cl)cc1)nn2C(C)(C)C,8,-24,-3,10
Cc1c(-c2nnc(-c3ccc(C(F)(F)F)cc3)o2)cnn1-c1ccccc1,-20,6,-3,4
CCCn1c(N)c(N2CCCCC2)c(=O)n(CC(=O)Nc2ccccc2C)c1=O,37*,-7,24,9
CC(=O)c1c(O)cc(C)n(-c2ccc(F)cc2)c1=O,29*,-7,13,10
O=C(/C=C/c1ccco1)NC1CCCC1,10,693*,9,18
CN(C)C1NC(=O)c2cc(-c3ccccc3)sc2N1 (stereo unspecified),7,4,-4,37
C=CCn1c(CSc2nc3ccccc3s2)nnc1SCC(=O)NCCN1CCOCC1,18,-2,-15,5
Oc1cc2c(cc1C(c1ccc(Br)cc1)N1CCCC1)OCO2 (stereo unspecified),43*,.,.,44
